Data reported in PubChem BioAssay.
Records with an inconclusive call do not appear. The source made the active and inactive calls.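 How the source made its calls, unless noted: active means viability loss from added drug above about 55%, and viability with drug at most 40%, in both replicates (limit read from the data, passing the limit was not always enough); inconclusive means both conditions met in only one replicate; inactive means neither replicate meets both conditions.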

Columns and labels:
[1] = reducers of endogenous Her2 protein level, primary screen, SKBR3 breast tumor cells, AlphaScreen, ATP viability (AID 461;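 active means Her2 level under about 52% in both replicate screens, with viability over 70% of control, limit read from the data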;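 on Her2 level: lower value means less Her2 protein in the cells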;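 on viability: percent of carrier control wells set as 100% viability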); conditions: 18-24 h, measured here: SKBR3 viability, ATP luminescence, at 10 µM
[2] = biological target: Receptor tyrosine-protein kinase erbB-2 (Homo sapiens) (UniProt P04626); assay: as above; conditions: 18-24 h, at 10 µM, stronger effect = lower value
Receptor tyrosine-protein kinase erbB-2 (Homo sapiens), sequence (P04626 whole entry, looked up): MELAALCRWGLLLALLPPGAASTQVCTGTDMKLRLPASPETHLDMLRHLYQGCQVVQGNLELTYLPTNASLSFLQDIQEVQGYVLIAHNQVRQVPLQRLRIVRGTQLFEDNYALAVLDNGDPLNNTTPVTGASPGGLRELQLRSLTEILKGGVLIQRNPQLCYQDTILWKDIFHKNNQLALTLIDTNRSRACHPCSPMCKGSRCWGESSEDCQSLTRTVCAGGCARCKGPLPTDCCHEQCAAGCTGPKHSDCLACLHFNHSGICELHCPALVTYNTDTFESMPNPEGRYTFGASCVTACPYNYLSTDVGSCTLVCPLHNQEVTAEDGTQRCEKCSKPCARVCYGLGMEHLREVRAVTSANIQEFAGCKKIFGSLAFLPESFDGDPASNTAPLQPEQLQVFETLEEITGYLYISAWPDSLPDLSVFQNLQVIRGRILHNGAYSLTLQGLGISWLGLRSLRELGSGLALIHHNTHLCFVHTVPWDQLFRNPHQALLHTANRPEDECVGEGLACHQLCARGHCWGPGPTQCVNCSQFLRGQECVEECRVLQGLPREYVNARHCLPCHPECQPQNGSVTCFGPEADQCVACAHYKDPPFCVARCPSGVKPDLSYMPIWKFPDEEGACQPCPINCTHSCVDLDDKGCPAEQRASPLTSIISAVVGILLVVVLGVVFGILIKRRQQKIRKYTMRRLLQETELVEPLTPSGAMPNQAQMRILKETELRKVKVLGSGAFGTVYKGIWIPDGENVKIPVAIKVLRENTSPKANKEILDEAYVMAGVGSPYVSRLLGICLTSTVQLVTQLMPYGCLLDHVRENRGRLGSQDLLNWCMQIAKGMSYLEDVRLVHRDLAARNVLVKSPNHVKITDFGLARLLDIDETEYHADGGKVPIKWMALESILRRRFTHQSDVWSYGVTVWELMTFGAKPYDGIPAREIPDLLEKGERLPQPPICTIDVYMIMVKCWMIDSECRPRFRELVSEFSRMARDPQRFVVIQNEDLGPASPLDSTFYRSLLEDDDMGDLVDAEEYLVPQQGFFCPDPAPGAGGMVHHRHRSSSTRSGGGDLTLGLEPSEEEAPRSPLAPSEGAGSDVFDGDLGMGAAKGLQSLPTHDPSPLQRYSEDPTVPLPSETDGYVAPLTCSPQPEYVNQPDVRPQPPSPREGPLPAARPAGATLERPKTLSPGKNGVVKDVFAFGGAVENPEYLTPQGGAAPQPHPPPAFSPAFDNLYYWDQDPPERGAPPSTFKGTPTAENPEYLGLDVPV

[3] = SK-BR-3 cell growth inhibitors, pilot screen, 24 h, human (AID 572;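 active means viability at or below 10% of carrier control in both of two separate runs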;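 further: compound exposure lasted between 18 and 24 h rather than exactly 24 h; 100% = carrier-treated control wells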); conditions: SK-BR-3 viability, CellTiter-Glo luminescence, at 10 µM, stronger effect = lower value
[4] = HUVEC growth inhibition – cell-based, human, primary screen (AID 575;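 active means viability at or below 30% in both replicate assays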;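 further: 100% = median of untreated cell wells with 0.1% DMSO on each plate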); conditions: HUVEC proliferation, CellTiter-Glo luminescence, 72 h; at 10 µM; stronger effect = lower value
[5] = growth inhibitors of H69AR lung tumor, primary screen, human, duplicate replicates (AID 580;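 active means viability at or under a set limit in both replicates, limit being median viability minus 3 SD, cut at about 48% in these data, passing the limit was not always enough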;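 further: 100% = mean luminescence of untreated wells and 0% = no signal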); conditions: H69AR lung tumor cells viability, ATP luminescence, 72 h; at 10 µM; stronger effect = lower value
[6] = reversal of MRP1-mediated doxorubicin resistance, pilot screen, H69AR cells, doxorubicin co-treatment (AID 601); conditions: CellTiter-Glo, 72 h, at 10 µM; for differential viability (reversal): stronger effect = higher value
[7] = 384-well plate pilot, post-Golgi transport modulator project, inhibition of yeast transport mutant growth (AID 636; in the data active means inhibition above about 31%); conditions: absorbance 615 nm, about 18 h, stronger effect = higher value
[8] = growth suppression of yeast trafficking mutant, preliminary HTS, modulators of trafficking downstream of Golgi apparatus project, 1536-format plate, OD 615 nm (AID 637; in the data active means inhibition above about 30%); conditions: yeast transport mutant growth, absorbance 615 nm, 18 h; stronger effect = higher value
[9] = OD615 S. cerevisiae growth inhibition, permissive medium, pilot counter-assay, permissive growth control for S. cerevisiae lifespan shortening project (AID 705;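 active means growth inhibition above 25% in both replicates, a cutoff set 3 SD above the mean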); conditions: OD615, 24 h, at 10 µM, stronger effect = higher value
[10] = Restrictive medium S. cerevisiae growth inhibition, OD615, pilot screen of yeast lifespan reduction project, restrictive growth control (AID 706;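 active means growth inhibition above a set limit, 3 SD over mean compound inhibition, in both replicates, cut at about 43% in these data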;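 further: modified DeaD lifespan yeast strain shifted to restrictive glucose medium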); conditions: OD615, 48 h, at 10 µM, stronger effect = higher value
[11] = viability gain of MRP-1-high H69AR cells under doxorubicin, pilot screen, MRP-1 activator project, CellTiter-Glo, duplicate (AID 807;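 active means viability increase at or above a cutoff of the median across tested compounds plus 3 SD, cut at about 8.5% in these data, passing the limit was not always enough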;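 further: compound pretreatment 18-22 h then 72 h combined with doxorubicin; 0% = doxorubicin alone and 100% = vehicle without doxorubicin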); conditions: H69AR viability with doxorubicin, CellTiter-Glo luminescence; at 10 µM; stronger effect = higher value
[12] = growth suppression of beta-catenin knockout HCT116, pilot screen, human colon tumor cells (AID 823;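 active means cell viability at or below a set limit in both duplicate runs, the limit being the all-compound median minus 4 SD, cut at about 23% in these data, passing the limit was not always enough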;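 further: 0% = wells killed by 20 µM Hyamine and 100% = untreated DMSO cell wells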); conditions: CellTiter-Glo, 60 h, at 10 µM, stronger effect = lower value
[13] = inhibitors of the yeast RAM network, pilot screen, dse1pr::URA3 reporter, 5-FOA selection (AID 869;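 active means inhibition over a set limit, the all-compound mean plus 3 SD, in both replicate runs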;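 further: 0% = DMSO wells with no growth and 100% = 10 µM 1-NA-PP1 with full growth; RAM network block rescues cells from 5-FOA so hits raise OD615 growth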); conditions: S. cerevisiae dse1pr::URA3 5-FOA growth, OD615, 2 d; at 10 µM; stronger effect = higher value; strain carries analog-sensitive mutant Cbk1 kinase
[14] = RAM signaling pathway blockade in yeast – S. cerevisiae, Pdr1DBD-CYC8 efflux-inhibited sensitized strain, primary screen (AID 1298;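 active means RAM network inhibition above 8.4% in each of two replicates, 3 SD over the compound average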;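 further: 0% = DMSO untreated cells without growth and 100% = 10 µM 1-NA-PP1 full growth; higher means more yeast growth rescued from 5-FOA killing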); conditions: S. cerevisiae cbk1-as DSE1-URA3 strain, 5-FOA growth OD615, 2 d; at 50 µM; stronger effect = higher value
[15] = growth suppression of PTEN-deleted HCT116, pilot screen, cell-based, HCT116 clonal line, CellTiter-Glo (AID 824;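 active means viability at or below 27.92% in each of two runs, the all-compound median minus 4 SD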;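 further: 0% = 20 µM Hyamine control and 100% = vehicle cell control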); conditions: 60 h, at 10 µM, stronger effect = lower value
[16] = H69AR cells + 2 uM doxorubicin, measured here: viability with 2 uM doxorubicin, stronger effect = lower value
[17] = H69AR cells, compound alone cytotoxicity

CCCc1nnc2n1N=C(c1ccc(-c3cc(Cl)ccc3Cl)o1)CS2
inactive: Her2 level [2] 94% | viability [3] 108% | viability [4] 97.1% | viability [5] 89.2% | differential viability (reversal) ([6]; H69AR cells + 2 uM doxorubicin) 1.35% | inhibition [7] -1.82% | inhibition [8] 0% | growth inhibition [9] -18.6% | growth inhibition [10] 4.29% | viability increase [11] -2.95% | viability [12] 97.8% | inhibition [13] 1.36% | RAM network inhibition [14] 1.93%
87.8%: viability [6, 16]
89.2%: viability [6, 17]
108%: viability [1]

CCC(C)(C(=O)NC1CCCC1)N(Cc1cccs1)C(C)=O (centres undefined)
96.9%: viability [6, 17]
90.2%: viability [6, 16]
inactive: Her2 level [2] 83.5% | viability [3] 120% | viability [4] 102% | viability [5] 96.9% | differential viability (reversal) ([6]; H69AR cells + 2 uM doxorubicin) 6.71% | inhibition [7] -9.04% | inhibition [8] 5.08% | growth inhibition [9] -17.6% | growth inhibition [10] -23.3% | viability increase [11] -0.17% | viability [12] 108% | viability [15] 96.3% | inhibition [13] 0.55% | RAM network inhibition [14] 4.23%
120%: viability [1]

Nn1c(Cc2ccccc2F)nnc1SCC(=O)N1CC(=O)Nc2ccccc21
112%: viability [1]
84.1%: viability [6, 17]
86.1%: viability [6, 16]
inactive: Her2 level [2] 94.5% | viability [3] 112% | viability [4] 109% | viability [5] 84.1% | differential viability (reversal) ([6]; H69AR cells + 2 uM doxorubicin) -1.98% | inhibition [7] -2.86% | inhibition [8] -10.7% | growth inhibition [9] -11.9% | growth inhibition [10] -7.2% | viability increase [11] -2.14% | viability [12] 114% | inhibition [13] 2.1% | RAM network inhibition [14] 3.29%

CCOc1ccc(N(CC(=O)Nc2ccc(C)c(C)c2)S(=O)(=O)c2c(C)noc2C)cc1
68.2%: viability [6, 16]
53.8%: viability [6, 17]
101%: viability [1]
inactive: Her2 level [2] 75% | viability [3] 101% | viability [4] 68.8% | viability [5] 53.8% | differential viability (reversal) ([6]; H69AR cells + 2 uM doxorubicin) -14.4% | inhibition [7] -0.13% | inhibition [8] 3.67% | growth inhibition [9] 0.98% | growth inhibition [10] -5.67% | viability increase [11] -6.26% | viability [12] 27.4% | inhibition [13] 1.85% | RAM network inhibition [14] 6.75%

O=C(COc1ccc2ccccc2c1)N1CCCC1
90%: viability [6, 17]
81.4%: viability [6, 16]
101%: viability [1]
inactive: Her2 level [2] 88.5% | viability [3] 101% | viability [4] 85.3% | viability [5] 90% | differential viability (reversal) ([6]; H69AR cells + 2 uM doxorubicin) 8.64% | inhibition [7] 0.38% | inhibition [8] -6% | growth inhibition [9] -2.41% | growth inhibition [10] -2.41% | viability increase [11] -0.13% | viability [12] 96.2% | viability [15] 101% | inhibition [13] 0.745% | RAM network inhibition [14] 6.48%

Cn1c(C(=O)NCCCN2CCN(c3ccc(F)cc3)CC2)cc2c(=O)n(C)c3ccccc3c21
81%: viability [1]
84.1%: viability [6, 17]
79.8%: viability [6, 16]
inactive: Her2 level [2] 90% | viability [3] 81% | viability [4] 65.7% | viability [5] 84.1% | differential viability (reversal) ([6]; H69AR cells + 2 uM doxorubicin) 4.36% | inhibition [7] -3.07% | inhibition [8] 0% | growth inhibition [9] -6.23% | growth inhibition [10] 7.21% | viability increase [11] -5.3% | viability [12] 67.8% | viability [15] 70.1% | inhibition [13] -0.495% | RAM network inhibition [14] 1.71%

CNC(=O)C1C2C=CC3(O2)C1C(=O)N(C1CC1)C3C(=O)NCc1ccc(OC)cc1 (centres undefined)
92%: viability [6, 16]
inactive: Her2 level [2] 84% | viability [3] 99.5% | viability [4] 91.9% | viability [5] 91.5% | differential viability (reversal) ([6]; H69AR cells + 2 uM doxorubicin) -0.53% | inhibition [7] -8.49% | inhibition [8] -0.16% | growth inhibition [9] -12.6% | growth inhibition [10] 1.86% | viability increase [11] -1.49% | viability [12] 96.3% | inhibition [13] 0.115% | RAM network inhibition [14] 1.1%
99.5%: viability [1]
91.5%: viability [6, 17]

CC(C(=O)N1CC2(C)CC1CC(C)(C)C2)N1C(=O)c2ccccc2C1=O (centres undefined)
84%: viability [1]
81.3%: viability [6, 16]
inactive: Her2 level [2] 101% | viability [3] 84% | viability [4] 101% | viability [5] 98.1% | differential viability (reversal) ([6]; H69AR cells + 2 uM doxorubicin) 16.8% | inhibition [7] -7.07% | inhibition [8] 0.32% | growth inhibition [9] -13.3% | growth inhibition [10] -0.265% | viability increase [11] -3.98% | viability [12] 82.1% | viability [15] 83.5% | inhibition [13] 0.545% | RAM network inhibition [14] 4.35%
98.1%: viability [6, 17]

COc1cccc(N(C(C)=O)c2nc(C)cc(C)c2C#N)c1
95.3%: viability [6, 16]
102%: viability [1]
104%: viability [6, 17]
inactive: Her2 level [2] 87% | viability [3] 102% | viability [4] 96.1% | viability [5] 104% | differential viability (reversal) ([6]; H69AR cells + 2 uM doxorubicin) 8.34% | inhibition [7] -7.26% | inhibition [8] -1.59% | growth inhibition [9] -15.4% | growth inhibition [10] 9.36% | viability increase [11] -0.35% | viability [12] 109% | inhibition [13] 1.36% | RAM network inhibition [14] 2.39%

Fc1ccc(-c2ccc(-c3nn4c(-c5ccco5)nnc4s3)o2)cc1
inactive: Her2 level [2] 63% | viability [3] 76% | viability [4] 77.8% | viability [5] 79.7% | differential viability (reversal) ([6]; H69AR cells + 2 uM doxorubicin) 5.16% | inhibition [7] -4.32% | inhibition [8] 4.92% | growth inhibition [9] 2.35% | viability increase [11] -3.88% | viability [12] 97.1% | inhibition [13] 1.25% | RAM network inhibition [14] 2.34%
74.5%: viability [6, 16]
79.7%: viability [6, 17]
76%: viability [1]
active: growth inhibition [10] 60.4%
